Source: PubChem (National Center for Advancing Translational Sciences (NCATS))
gsp ag: gsp mutant agonism; gsp mutant cells, cAMP HTRF, 30 min; Potency, µM (series often up to 76.9 µM), usual class: activators; 340,000 compounds, 0.13% hits; AID 624287; active = well fitted activation curve with a large enough effect; inconclusive = small, poorly fitted or top-dose-only effect, or another doubt; inactive = no such curve, though single readings can be large or run the other way; cell line not stated here;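 note: phosphodiesterase inhibitor Ro 20-1724 added with compounds to block cAMP breakdown; nearly all actives have a fitted effect of over 60% in size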
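Cells in DMEM/10% FBS with G418 were pretreated with compounds in DMSO plus […] (300 uM stock) for 30 min at 37C. cAMP was measured by HTRF (cAMP-d2 plus anti-cAMP antibody-K) after 30 min at room temperature.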
gsp antag: antagonizes gsp, the McCune-Albright syndrome mutation. gsp-mutant cells, cAMP HTRF, 30 min. Potency, µM (top dose mostly 76.9 µM), usual class: inhibitors. 340,000 compounds, 0.4% hits. AID 624288; calls by dose curve; cell line not stated here;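 note: intracellular cAMP measured with PDE inhibitor Ro 20-1724 present during compound exposure; nearly all actives have a fitted effect of over 65% in size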
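Measurement of cellular cAMP by homogeneous time-resolved fluorescence following a 30 min compound exposure at 37C. The PDE inhibitor […] was present throughout; the assay buffer was DPBS with 0.05% BSA and 0.005% Tween 20.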
RXFP1 agonist: agonists of human relaxin receptor RXFP1 | Q9HBX9 | HEK293T-RXFP1 cAMP TR-FRET, 30 min; response scale: percent of porcine relaxin response, buffer zero | 370,000 compounds, 0.3% hits | Potency, µM (titrated, usually from 57.5 µM), usual class: activators; active = well fitted activation curve with a large enough effect; inconclusive = small, poorly fitted or top-dose-only effect; note: nearly all actives have a fitted effect of over 60% in size
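cAMP rise read by TR-FRET after 30 min, 37C compound exposure (up to 58 uM) in RXFP1-transfected HEK293 cells with Ro 20174 present. EC50 from Hill-equation fits, with 29 nM porcine relaxin as 100% and buffer as basal.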
RXFP1 antag: antagonists of human relaxin receptor RXFP1; HEK293-RXFP1, relaxin-stimulated cAMP HTRF, 30 min; stronger effect = lower value; activity change, negative = inhibition, % at 57.5 µM; 350,000 compounds, 0.59% hits; AID 1259400;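 active = activity change of -60% or lower, but not beyond a set lower limit; inconclusive = change between -60% and -40%, or beyond the set limit; inactive = change above -40%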
Akt phos inh: blocks phosphorylation of Akt; Neuro2A IGF-stimulated pAkt S473 HTRF, 20 min; stronger effect = lower value; activity change, % for hits at 50 µM; 360,000 compounds, 0.32% hits; in the data active = activity change below about -80%; inconclusive = mostly about -51% to -80%
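Single-point screen (50 µM final compound) in Neuro2A cells stimulated 20 min with 6 nM IGF at 37 deg C. After lysis, Ser473-phosphorylated Akt read by HTRF (ex 330 nm, em 615/665 nm) as the 665/615 ratio.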
Numbers stand for hits; 0 = inactive; ? = inconclusive; - = not tested or not shown; ! = repeats disagree; [ ] = remark or other dose. Hits are enriched below; roughly 1.3% of the tested compounds scored in any of these assays.

SMILES	gsp ag	gsp antag	RXFP1 agonist	RXFP1 antag	Akt phos inh
CCOC(=O)C1C(=O)N(C)C2(C)CC1c1ccccc1O2 (stereo not drawn)	0	0	0	0	-114%
O=c1[nH]c2cc(Cl)ccc2n1C1CCNCC1	-	-	-	0	-
CC(C(=O)c1ccccc1)N(C)C (stereo not drawn)	-	-	-	0	-
CCC1CC2CC3c4[nH]c5ccc(OC)cc5c4CCN(C2)C13 (stereo not drawn)	-	-	-	0	-
CC(=O)Nc1ccccc1C(=O)OCC(=O)c1ccc2ccccc2c1	0	25µM	0	0	0
CN1CCC(N(C)c2ncnc3ccc(Br)cc23)CC1	32µM	0	0	0	0
Oc1c(Cl)cccc1Cc1cc(Cl)cc(Cl)c1O	0	0	-	-110	0
O=C(CNC(=O)c1cccc(Cl)c1)Nc1ccc(Br)cc1C(=O)c1ccccc1	0	40µM	0	0	0
CC(O)CN1CCN(CC(=O)[O-])CCN(CC(=O)[O-])CCN(CC(=O)[O-])CC1.[Gd+3] (stereo not drawn)	-	-	-	0	-
O=c1[nH]c(=S)n(C2CC2)c(O)c1C=NCc1ccc(F)cc1	0	0	25µM	0	0
C=CCC1(C(C)CC)C(=O)NC(=O)NC1=O (stereo not drawn)	-	-	-	0	-
CN(C)CCC=C1c2ccccc2CCc2ccccc21	-	20µM	0	0	0
O=c1[nH]c2ccccc2n1C1CCN(CCCC(c2ccc(F)cc2)c2ccc(F)cc2)CC1	-	0	0	-68	0
CCOC(=O)c1ccc(N=C(CC)c2c(O)n(C)c(=O)n(C)c2=O)cc1	0[15.4 µM]	0	0	0	0
CC(C)CN(CC(C)C)c1ccc(C=C2C(=O)NC(=S)NC2=O)cc1[N+](=O)[O-]	0	?	0	-63	0
CC(=O)Nc1ccccc1C(=O)OCc1ccc(C(=O)c2ccccc2)cc1	0	1.8µM	0	0	0
Clc1ccc(C(c2ccc(Cl)cc2)C(Cl)(Cl)Cl)cc1	-	-	-	-72	-
O=C(CNC(=O)c1ccc(Cl)cc1)Nc1ccc(Br)cc1C(=O)c1ccccc1	0[15.4 µM]	?	0	0	0
Cc1cccc(NP(=O)(Oc2ccccc2)Oc2ccccc2)c1C	0[15.4 µM]	0	0	-64	0
CC(C)Oc1cccc(NC(=O)c2ccccc2C(F)(F)F)c1	-	-	-	0	-
C[C@H](CO)N1C[C@H](C)[C@@H](CN(C)Cc2ccc(-c3ccccc3)cc2)Oc2c(NC(=O)c3ccncc3)cccc2C1=O	-	32µM	-	-	0
O=C1CN2CCOC2(c2ccccc2Cl)c2cc(Cl)ccc2N1 (stereo not drawn)	-	-	-	0	-
N[C@@H](Cc1ccc(Oc2cc(I)c(O)c(I)c2)c(I)c1)C(=O)O	-	-	-	0	-
Nc1ccc(C2(c3ccc(N)cc3)c3ccccc3-c3ccccc32)cc1	0[15.4 µM]	0	0	-80	0
O=P(Nc1ccccc1)(Oc1ccccc1)Oc1ccccc1	0	0	0	0	0
SMILES	gsp ag	gsp antag	RXFP1 agonist	RXFP1 antag	Akt phos inh
C=C(C)C(Cc1c(OC)ccc(C(=O)/C=C/c2ccc(O)cc2)c1O)OO (stereo not drawn)	-	25µM	-	-	0
Nc1ccccc1	-	-	-	0	-
C[C@]12C/C(=C/O)C(=O)C[C@@H]1CC[C@@H]1[C@@H]2CC[C@@]2(C)[C@H]1CC[C@]2(C)O	-	-	-	-99	-
O=C1C(=O)c2cccc3cccc1c23	0	0	0	0	0
CN1CCN(c2ncnc3ccc(Br)cc23)CC1	?	0	0	0	0
CCNC(C)Cc1ccc2c(c1)OCO2 (stereo not drawn)	-	-	-	0	-
O=C1C(=O)c2ccccc2-c2ccccc21	-	18µM	0	-	0
CCN(CC)c1ccc(C=C2C(=O)NC(=S)NC2=O)cc1	0	0	0	?	0
Oc1cccc(/C=N/NP(=S)(c2ccccc2)c2ccccc2)c1	0	0	0	0	-117%
Cc1ccc(-n2c(O)c(/C=N/Nc3ccccc3)c(=O)[nH]c2=O)cc1C	?	0	0	-70	0
CC(C)C12CN3CC(C(C)C)(CN(C1)C3c1cccnc1)C2=O (stereo not drawn)	?	0	0	0	-108%
CCC(=Nc1ccc(Cc2ccncc2)cc1)c1c(O)n(C)c(=O)n(C)c1=O	?	0	0	0	-121%!
O=C(O)c1ccc(=O)[nH]c1	-	-	-	0	-
CCN(CC)C(=O)N[C@@H]1C=C2c3cccc4[nH]cc(c34)C[C@@H]2N(C)C1	-	-	-	0	-
CC1COC2(c3ccccc3Cl)c3cc(Cl)ccc3NC(=O)CN12 (stereo not drawn)	-	-	-	0	-
FC(F)(F)c1ccc2c(c1)ncn2C1CCN(Cc2nnnn2C2CCCCC2)CC1	0	0	0	-74	0
C[C@]12CCC(=O)C=C1CCC1C2CC[C@@]2(C)C1CC[C@]2(C)O (stereo partly drawn)	0	0	-	0	0
C[C@@H]1CC2=CC(=O)CC[C@@H]2[C@H]2CC[C@@]3(C)[C@@H](CC[C@]3(C)O)[C@@H]21	-	-	-	0	-
CN=C(SCc1ccccc1)c1c(O)n(C)c(=O)n(C)c1=O	0	0	0	0	-108%
O=C1CC(N2CCC(n3c(=O)[nH]c4ccccc43)CC2)C(=O)N1c1ccc(F)cc1 (stereo not drawn)	0	0	0	0	0
CCOC(=O)C1(CCc2ccccc2)CCN(Cc2cccc3cnccc23)CC1	0[15.4 µM]	0	0	-83	0
CC/C(CC(c1ccccc1)c1c(O)c2ccccc2oc1=O)=N\NC(N)=S (stereo not drawn)	0	0	0	0	0
